Data published in publication PMC4336329 (PLoS ONE, 2015).
About 14,000 (4.5%) of roughly 310,000 compounds showed an effect of 50% or more. Effects have a minus sign here. The sample holds strong results, similar compounds and a random draw of the others, so the mix is not that of the screen.

Target: human ether-à-go-go-related gene (hERG) potassium channel (human, UniProt Q12809)
Experiment: primary screen, population patch clamp on CHO cells stably expressing hERG; higher = less effect of the substance
Experimental: Briefly, Chinese hamster ovary (CHO) cells stably expressing the hERG channel were dislodged from tissue culture flasks and dispensed into PPC plates. […] During the recording, background leak currents were estimated by a 100 ms step to -80 mV from an initial holding potential of -70 mV and subtracted from the subsequent current measurement. The campaign was conducted in two phases using slight differences in recording protocol. In the first phase, the initial voltage pulse used a 100 ms step to -30 mV from a holding potential of -70 mV, a 2 s conditioning step to +25 mV, and a 2 s test step to -30 mV. During the second phase of the screen, the potential during the conditioning step was raised to +45 mV. In both phases of the campaign, a secondary voltage pulse was applied using the same parameters as the second phase initial pulse. The initial and secondary pulses were applied in the absence of compound, and upon application of 1 μM and 10 μM test concentrations. […]
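Further: peak tail current of the secondary pulse compared with the same well before compound.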

Sequence of human ether-à-go-go-related gene (hERG) potassium channel (Q12809 whole entry, looked up): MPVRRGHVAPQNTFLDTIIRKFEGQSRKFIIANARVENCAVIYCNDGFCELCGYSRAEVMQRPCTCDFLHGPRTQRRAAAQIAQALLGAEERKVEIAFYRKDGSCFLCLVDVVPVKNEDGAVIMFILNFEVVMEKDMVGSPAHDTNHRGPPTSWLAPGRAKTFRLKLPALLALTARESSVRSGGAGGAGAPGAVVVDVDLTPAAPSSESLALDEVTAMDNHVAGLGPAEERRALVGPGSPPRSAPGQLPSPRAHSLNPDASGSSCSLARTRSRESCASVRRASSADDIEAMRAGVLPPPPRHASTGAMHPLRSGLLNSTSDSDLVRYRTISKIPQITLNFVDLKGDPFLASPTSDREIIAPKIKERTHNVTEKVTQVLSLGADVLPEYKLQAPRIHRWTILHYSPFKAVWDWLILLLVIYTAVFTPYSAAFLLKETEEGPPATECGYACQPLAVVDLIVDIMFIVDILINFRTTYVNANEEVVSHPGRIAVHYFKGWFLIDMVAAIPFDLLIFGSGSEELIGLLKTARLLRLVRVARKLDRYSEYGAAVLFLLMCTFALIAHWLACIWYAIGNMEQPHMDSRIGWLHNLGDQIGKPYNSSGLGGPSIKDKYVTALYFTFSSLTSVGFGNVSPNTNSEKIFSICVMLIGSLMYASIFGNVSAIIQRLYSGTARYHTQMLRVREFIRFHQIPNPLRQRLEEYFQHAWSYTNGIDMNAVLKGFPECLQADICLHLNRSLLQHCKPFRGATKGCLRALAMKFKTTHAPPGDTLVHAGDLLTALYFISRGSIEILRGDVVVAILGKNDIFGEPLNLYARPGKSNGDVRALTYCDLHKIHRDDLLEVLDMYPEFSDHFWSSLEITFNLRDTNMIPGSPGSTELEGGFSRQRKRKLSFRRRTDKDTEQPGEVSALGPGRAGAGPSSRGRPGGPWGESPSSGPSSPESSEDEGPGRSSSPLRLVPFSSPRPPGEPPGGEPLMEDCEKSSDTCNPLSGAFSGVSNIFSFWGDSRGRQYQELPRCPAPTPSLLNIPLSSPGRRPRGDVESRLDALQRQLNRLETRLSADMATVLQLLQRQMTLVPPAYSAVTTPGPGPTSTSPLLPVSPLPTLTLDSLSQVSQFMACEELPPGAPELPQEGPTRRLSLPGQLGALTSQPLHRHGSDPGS

SMILES	hERG current change (%, negative = inhibition) at 10uM [%]
CCOC(=O)C(O)(c1ccc(NC(=O)c2ccc(Cl)c(Cl)c2)cc1)C(F)(F)F (centres unmarked)	-4.61
COCc1cc(CN2CCCC(C(=O)Nc3cccc(-n4cnnn4)c3)C2)ccc1OC (centres unmarked)	-6.58
O=C(O)C(=O)O.O=C(c1cccnc1)N1CCN(Cc2ccccc2Br)CC1	4.7
O=C1OCCC1Sc1nc2cc(Cl)ccc2n1Cc1ccccc1 (centres unmarked)	-63.9
COc1ccc(C)cc1NC(=O)c1nnn(Cc2cccc(F)c2)c1N	7.11
O=S(=O)(c1ccccc1)c1nc(-c2ccco2)oc1NCCCn1ccnc1	-65.6
CC1(C)CC(NC(=O)c2ccc(-c3ccc([N+](=O)[O-])cc3)o2)CC(C)(C)N1	-49
O=C(CCn1c(=O)[nH]c2ccsc2c1=O)N1CCN(c2cccc(Cl)c2)CC1	-52.3
O=C(COC(=O)C1CCN(S(=O)(=O)c2cccc3cccnc23)CC1)c1ccccc1	7.23
COc1ccc(OCC(=O)Nc2ccccc2O)cc1	-12.5
CCOc1ccc(N(Cc2ccc(C(=O)O)cc2)S(=O)(=O)c2ccc(C)cc2)cc1	-12.5
NC(=O)c1sc2nc(-c3ccccc3)ccc2c1N	18.7
CC1CC(C)CN(C(=O)c2ccccc2Nc2ccc(SC(F)F)cc2)C1 (centres unmarked)	0.904
O=C(Cc1cccs1)N1CCN(c2ccc(F)cc2)CC1	-4.82
Cc1ccccc1C(=O)Nc1ccc(N2CCN(C)CC2)nc1	-1.6
CC1CN(Cc2cc(=O)oc3cc(O)ccc23)CC(C)O1 (centres unmarked)	-23.3
COc1cccc(OC)c1OCCCCN1CCCC1	-2.47
Cc1cccn2c(=O)c(C=O)c(N3CCN(C)CC3)nc12	-0.442
CC1CN(C(=O)CSc2nc(-c3ccccc3)cs2)CC(C)O1 (centres unmarked)	3.57
CCc1cc2ccccc2nc1Cl	6.29

SMILES	hERG current change (%, negative = inhibition) at 10uM [%]
COC(=O)c1ccc(SCc2cnc(Cl)s2)cc1	1.27
O=C(Nc1ccc(Cl)cc1Cl)C1CCC(=O)N1Cc1ccccc1Cl (centres unmarked)	-2.67
CCOC(=O)C1(CCOc2ccccc2)CCN(Cc2cccc(-n3cccn3)c2)CC1	-79.3
N#Cc1ccc(NC(=O)CN2CCN(c3ccccn3)CC2)cc1	-71.9
CC(=O)c1cccc(NC(=O)C(CC(C)C)NC(=O)C2CCCCC2)c1 (centres unmarked)	-4.77
COc1ccc2c(C)cc(N3CCOCC3)nc2c1	-7.7
c1ccc(-c2cc(-c3ccccc3)n3ncnc3n2)cc1	-49.5
O=C(NCCCN1CCOCC1)c1cc(Cl)ccc1Cl	11.5
CCOc1ccc(Oc2ccc(S(=O)(=O)N3CCOCC3)cc2NC(=O)C2=COCCO2)cc1	-41.9
COc1ccc(NC(=O)CN(C)C(=O)c2ccc(N3CCCCC3)c([N+](=O)[O-])c2)cc1	-76.8
COc1ccccc1C(=O)N/C(=C/c1ccc(Br)cc1)C(=O)NCCCn1ccnc1	-87
CC1(C)Cc2c(C#N)c(NCCN3CCOCC3)nc(-c3ccco3)c2CO1	-6.23
CS(=O)(=O)c1ccc(Cl)c(NC(=O)COC(=O)c2cccc(S(=O)(=O)N3CCCC3)c2)c1	-51.5
O=S(=O)(c1ccc(Cl)cc1)N1CCC(N2CCCCCC2)CC1	-49.9
COc1ccc(CC(=O)Nc2c(C(=O)N3CCN(c4ccccc4)CC3)oc3ccccc23)cc1OC	-32.4
Oc1c(Br)cc(C2N=C(c3ccccc3Cl)NO2)cc1Br (centres unmarked)	-2.5
CCOC(=O)c1cc(C)n(S(=O)(=O)c2ccc(C)cc2)c1C	-2.18
O=C(CNC(=S)N(Cc1ccccc1Cl)C1CCCC1)NCCCN1CCOCC1	7.4
O=C(c1noc2c1CCCC2)N1CCN(c2ccccc2)CC1	-17.6
Cc1cc(C)cc(CC2CC(=O)N(c3cc(C)on3)C2=O)c1 (centres unmarked)	0.808

SMILES	hERG current change (%, negative = inhibition) at 10uM [%]
C#CCNC(=O)C1=C[C@H](c2coc3ccccc3c2=O)[C@@H](CCCO)[C@H](OCC)O1	-23.3
Cc1ccc(NC(=O)c2ccc(OC(=O)c3cc4ccccc4o3)cc2)cc1	8.66
Cc1ccsc1C(=O)C1CCCN(Cc2ccccc2O)C1 (centres unmarked)	-48.1
O=C(NCc1ccco1)c1ccc(OCC2CCCO2)cc1 (centres unmarked)	-23.2
Cc1cc(N2CCCC(C(=O)Nc3cccc4ccccc34)C2)n2ncnc2n1 (centres unmarked)	-61.9
CCN(CC(=O)Nc1c(F)cccc1F)C(=O)c1cccnc1SC	6.33
COc1cc(CNc2ncc(-c3ccc(Br)cc3)n2C)cc(OC)c1OC.O=C(O)C(=O)O	-49.9
O=C(CCNC(=O)c1ccc([N+](=O)[O-])cc1)Nc1cccc(S(=O)(=O)N2CCCCC2)c1	-55.2
O=C(COC(=O)c1ccc(O)cc1O)Nc1cc(-c2ccccc2)nn1-c1ccccc1	-9.42
Oc1ccc(Br)cc1/C=N/n1c(COc2ccccc2)n[nH]c1=S	16.5
O=C1CC(C(=O)N2CCc3ccccc32)CN1c1ccc(F)cc1 (centres unmarked)	-55.3
CCN(CC)CCn1c(NCc2ccc(OC)cc2)nc2ccccc21	-65.5
O=C(c1c[nH]c2ccccc12)C(O)C(c1ccccc1)N1CCOCC1 (centres unmarked)	-0.703
COc1cc2ncnc(NCc3ccc(C)cc3)c2cc1OC	-0.937
CC(C)N(CCn1c(SCC(=O)N2CC(=O)Nc3ccccc32)nc2ccccc2c1=O)C(C)C	-76.6
Cc1ccc(C)c(S(=O)(=O)N/N=C/c2cccnc2)c1	7.65
COc1ccccc1N1CCN(C2CCCN(Cc3cccc(O)c3)C2)CC1 (centres unmarked)	-9.65
O=C(NCCNc1nccc(C(F)(F)F)n1)c1cccc(C(F)(F)F)c1	-8.47
CN1C[C@H](CO)C[C@@H]2c3cccc4[nH]cc(c34)C[C@H]21	-7.36
